Source: PubChem
Cruzain Triton: qHTS Assay for Promiscuous and Specific Inhibitors of Cruzain (with detergent). purified cruzain, Z-FR-AMC fluorescence, 0.01% Triton. Potency, µM, without a hit: max response, negative = inhibition, usual class: inhibitors. 0.43% of 200,000 active. AID 1478, 2009;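 also: plate controls were neutral wells for no effect and buffer without enzyme for full effect; nearly all actives have a fitted effect of over 40% in size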
Target sequence (P25779 123-467 limits assumed): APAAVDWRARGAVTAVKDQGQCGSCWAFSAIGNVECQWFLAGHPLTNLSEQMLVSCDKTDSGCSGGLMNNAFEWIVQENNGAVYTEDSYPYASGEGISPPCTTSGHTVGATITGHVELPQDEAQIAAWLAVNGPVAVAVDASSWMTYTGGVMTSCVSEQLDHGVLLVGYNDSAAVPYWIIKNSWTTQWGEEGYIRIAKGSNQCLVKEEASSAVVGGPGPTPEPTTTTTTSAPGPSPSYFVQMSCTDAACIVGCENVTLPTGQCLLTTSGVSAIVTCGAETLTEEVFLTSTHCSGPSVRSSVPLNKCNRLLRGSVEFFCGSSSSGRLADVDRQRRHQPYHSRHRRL
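15 min RT preincubation of 1.5 nM cruzain with compound, then 2 uM Z-FR-AMC added; kinetic AMC fluorescence, 60 s delta. Triton X-100 0.01%, pH 5.5.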
Cruzain inh noDet: qHTS Assay for Promiscuous and Specific Inhibitors of Cruzain (without detergent). Cruzipain (Trypanosoma cruzi), P25779. purified cruzain, Z-FR-AMC fluorescence, no detergent. Potency, µM, for inactives: max response, negative = inhibition, usual class: inhibitors. 2.3% of 200,000 active;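 also: plate controls were enzyme without inhibitor for no effect and buffer without enzyme for full effect; nearly all actives have a fitted effect of over 40% in size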
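Purified cruzain at 1.5 nM, pre-incubated 15 min with compound at room temperature in 100 mM sodium acetate pH 5.5, 5 mM DTT, 0.00005% Triton X-100. Reaction started with 2 uM Z-FR-AMC; AMC fluorescence increase over 60 s gives rate.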
* = called active by the depositor. In the library only some 2.5% were active in any assay of this set; here they are far more common. Calls follow the shape of the dose curve; as a rule, active = well fitted curve in the direction sought with a large enough effect; inconclusive = small, poorly fitted or top-dose-only effect, or another doubt; inactive = no such curve, though single readings can be large; an effect the other way counts as inactive or inconclusive. Potency is read from the fitted curve at half-maximal effect.

How did Cc1nn(CC(=O)N2CCN(c3ccccc3)CC2)c(=O)c2cc3cc(F)ccc3n12 do in these assays?
Cruzain Triton: -2%; Cruzain inh noDet: 12%

What do the screens show for `CC1=C(C(=O)Nc2ccc(C)cc2C)C(c2ccc(O)cc2)n2nnnc2N1` (configuration not stated)?
Cruzain Triton: -5%; Cruzain inh noDet: -5%

What do the screens show for `COc1ccc(CC(=O)Nc2ccc(-c3nc4ccccc4s3)c(C)c2)cc1OC`?
Cruzain Triton: 1%; Cruzain inh noDet: -9%

What do the screens show for `CC(Nc1oc(-c2ccc(COc3ccccc3)o2)nc1C#N)c1ccccc1` (configuration not stated)?
Cruzain Triton: -3%; Cruzain inh noDet: 20µM*

What do the screens show for `FC(F)(F)c1ccccc1-c1ccc2ncnc(NCc3cccnc3)c2c1`?
Cruzain Triton: 1%; Cruzain inh noDet: 6%

What do the screens show for `CCOC(=O)c1cc(OC(=O)c2ccc(OC)c(OC)c2)n(-c2ccccc2)n1`?
Cruzain Triton: -6%; Cruzain inh noDet: 1%

Results for CCc1nnc(NS(=O)(=O)c2ccc(NC(=S)NC(=O)/C=C/c3ccc(OC)cc3)cc2)s1 ?
Cruzain Triton: 22µM*; Cruzain inh noDet: -17%

What do the screens show for `Cc1ccc(Cl)cc1NC(=O)Cn1nnc2sc3c(c2c1=O)CCC(C(C)(C)C)C3` (configuration not stated)?
Cruzain Triton: -4%; Cruzain inh noDet: 25µM*

How did CCOc1ccc(C2=NC(c3cccs3)=Nc3ccc(C(C)C)cc3N2)cc1 do in these assays?
Cruzain Triton: -7%; Cruzain inh noDet: 3.2µM*

How did COc1cccc(Cn2c(CNS(=O)(=O)c3ccc(F)c(Cl)c3)nc3cccnc32)c1 do in these assays?
Cruzain Triton: -9%; Cruzain inh noDet: -9%

What do the screens show for `CCOC(=O)c1c(NC(=O)CSc2nc3ccccc3c(=O)n2-c2ccc(F)cc2)sc(C(C)=O)c1C`?
Cruzain Triton: -5%; Cruzain inh noDet: 7.9µM*

What do the screens show for `COc1ccc(NS(=O)(=O)c2ccc(NC(=S)NC(=O)/C=C/c3ccccc3)cc2)nn1`?
Cruzain Triton: -13%; Cruzain inh noDet: 32µM*

Results for O=C(CSc1nnc2scc(-c3ccc(Cl)cc3)n12)Nc1ccc(F)cc1 ?
Cruzain Triton: -3%; Cruzain inh noDet: -5%

Results for COc1ccccc1CNC(=O)c1cc2c(s1)-c1ccc(Cl)cc1SC2 ?
Cruzain Triton: -5%; Cruzain inh noDet: -12%

How did C/C1=C2N=C(/C=C3N=C(/C(C)=C4\[N-]C(C)(C5N=C1C(C)(CCC(=O)NCC(C)OP(=O)([O-])O[C@H]1C(O)C(n6cnc7cc(C)c(C)cc76)O[C@@H]1CO)C5CC(N)=O)C(C)(CC(N)=O)C4CCC(N)=O)C(C)(CC(N)=O)C\3CCC(N)=O)C(C)(C)C/2CCC(N)=O.[CH2-]C1OC(n2cnc3c(N)ncnc32)C(O)C1O.[Co] (some centres not stated) do in these assays?
Cruzain Triton: 10µM*; Cruzain inh noDet: 13µM*

Results for CNc1oc(-c2ccccc2Cl)nc1P(=O)(c1ccccc1)c1ccccc1 ?
Cruzain Triton: -25%; Cruzain inh noDet: inconclusive

How did Cc1nc2nc(NCc3ccc(Cl)cc3)[nH]n2c(=O)c1Cc1ccccc1 do in these assays?
Cruzain Triton: 0%; Cruzain inh noDet: -8%

What do the screens show for `Cc1ccc(-c2csc3nc(SCC(N)=O)n(Cc4ccccc4)c(=O)c23)cc1`?
Cruzain Triton: -2%; Cruzain inh noDet: 7%

Results for O=C1/C(=C/c2ccccc2)[C@@H](NC2CCCCC2)c2ccccc21 ?
Cruzain Triton: 3%; Cruzain inh noDet: -10%

Results for COc1ccc(-c2nnc(-c3ccc(N)cc3)o2)cc1 ?
Cruzain Triton: -5%; Cruzain inh noDet: -17%

How did O=C(COC(=O)/C=C/c1ccc(Cl)cc1)Nc1ccccc1-c1ccccc1 do in these assays?
Cruzain Triton: -4%; Cruzain inh noDet: 10%

How did Cc1ccccc1Cn1c(SCc2ccc(C(=O)NC(C)c3ccccc3)cc2)nc2ccncc21 (configuration not stated) do in these assays?
Cruzain Triton: -4%; Cruzain inh noDet: -26%

Results for Cc1ccc(-c2nnc(Nc3ccccc3)c3ccccc23)cc1S(=O)(=O)NCc1nc2ccccc2[nH]1 ?
Cruzain Triton: -6%; Cruzain inh noDet: inconclusive

Results for O=C(COC(=O)COc1ccc(Cl)cc1)NC1CCCCC1 ?
Cruzain Triton: 0%; Cruzain inh noDet: 2%

Results for O=C(C1=NN(c2ccccc2)C2C(=O)N(c3ccccc3)C(=O)C12)c1ccccc1 (configuration not stated) ?
Cruzain Triton: -4%; Cruzain inh noDet: -23%

Results for Cc1cc(C(=O)CN2C(=O)NC(C)(c3ccccc3)C2=O)c(C)n1CC1CCCO1 (configuration not stated) ?
Cruzain Triton: -3%; Cruzain inh noDet: 3%

What do the screens show for `COc1ccc2c(c1)NC(c1cccnc1)=NC(c1ccc(F)cc1)=N2`?
Cruzain Triton: -2%; Cruzain inh noDet: 10%

What do the screens show for `CCC(C(=O)Nc1ccc(C(=O)OC)cc1)n1nc(-c2ccc(C)cc2)c2c(c1=O)CCCC2` (configuration not stated)?
Cruzain Triton: -3%; Cruzain inh noDet: -1%

What do the screens show for `CC1Cc2ccccc2N1c1nc(C2CC2)nc2c1nnn2Cc1ccccc1` (configuration not stated)?
Cruzain Triton: -17%; Cruzain inh noDet: 20µM*

How did CCOc1ccc(N(C)C(CNS(=O)(=O)c2ccccc2)c2ccccc2)cc1 (configuration not stated) do in these assays?
Cruzain Triton: -11%; Cruzain inh noDet: 7%

Results for CC1=C(C(=O)OCc2ccc3c(c2)OCO3)C(c2ccccc2)NC(=O)N1 (configuration not stated) ?
Cruzain Triton: -4%; Cruzain inh noDet: -6%

What do the screens show for `CCOc1ccc(N2C(=O)C3C(C2=O)C3(c2ccccc2)c2ccccc2)cc1` (configuration not stated)?
Cruzain Triton: -5%; Cruzain inh noDet: -10%

What do the screens show for `CC1CCN(C(=O)N2c3ccccc3Sc3ccccc32)CC1`?
Cruzain Triton: -3%; Cruzain inh noDet: -11%

What do the screens show for `COc1ccc(-n2ccnc(NCCc3ccc(S(N)(=O)=O)cc3)c2=O)cc1`?
Cruzain Triton: -13%; Cruzain inh noDet: -27%

What do the screens show for `O=S(=O)(Nc1ccc(-c2nc3cccnc3s2)cc1)c1cccs1`?
Cruzain Triton: -3%; Cruzain inh noDet: 13µM*

Results for COc1ccc(Br)c2c1-c1nc(NC(=O)c3cccc(C)c3)sc1C2 ?
Cruzain Triton: -2%; Cruzain inh noDet: 6.3µM*

How did CC(=O)C[C@H](c1ccc([N+](=O)[O-])cc1)c1c(O)c2ccccc2oc1=O do in these assays?
Cruzain Triton: -1%; Cruzain inh noDet: 2%

Results for COc1cc(OC)c(OC)cc1/C=C/C(=O)c1ccc(NS(=O)(=O)c2ccc(C)cc2)cc1 ?
Cruzain Triton: -4%; Cruzain inh noDet: 20µM*

How did COc1cccc(-n2c(SCC(=O)Nc3ccc(F)cc3F)nc3c([nH]c4ccccc43)c2=O)c1 do in these assays?
Cruzain Triton: -1%; Cruzain inh noDet: -5%

How did CC(/C=N/Nc1nnc2c(n1)[nH]c1ccccc12)=C\c1ccco1 do in these assays?
Cruzain Triton: -2%; Cruzain inh noDet: 10µM*

How did COCCn1c(SCC(=O)Nc2ccc3c(c2)OCCO3)nc2c(c1=O)SC(C)C2 (configuration not stated) do in these assays?
Cruzain Triton: 0%; Cruzain inh noDet: -19%

How did CCOC(=O)c1cc(-c2ccccc2)sc1NC(=S)Nc1cc(C)ccn1 do in these assays?
Cruzain Triton: 7%; Cruzain inh noDet: 13µM*

What do the screens show for `CCOC(=O)c1c(C)[nH]c(C(=O)CSc2nnc(Nc3ccccc3F)s2)c1C`?
Cruzain Triton: -4%; Cruzain inh noDet: 13µM*

What do the screens show for `Cc1ccc(NC(=O)c2nc[nH]c2C(=O)Nc2ccc(C)cc2)cc1`?
Cruzain Triton: 3%; Cruzain inh noDet: 7.9µM*

Results for O=C(Nc1cccc(S(=O)(=O)Nc2ccccc2Cl)c1)c1ccc(Cl)nc1 ?
Cruzain Triton: -4%; Cruzain inh noDet: 0%

How did NC(=O)C1CCN(S(=O)(=O)c2ccc(N3CCCCS3(=O)=O)cc2)CC1 do in these assays?
Cruzain Triton: -1%; Cruzain inh noDet: 4%

Results for COc1ccc(OC)c(CCNC(=O)CCc2cn(Cc3cc(C)ccc3C)c3ccccc23)c1 ?
Cruzain Triton: -3%; Cruzain inh noDet: -18%
